Reference: PubChem BioAssay (Tox21)
Records with an inconclusive call do not appear. Calls of active or inactive are those of the source. Unless noted, calls follow the shape of the dose curve; as a rule, active = well fitted curve in the direction sought with a large enough effect in the repeat runs; inconclusive = weak or mixed curves; inactive = no such curve, though single readings can be large; an effect the other way counts as inactive or inconclusive.

Key:
[1] = qHTS assay to identify small molecule agonists of the TGF-beta/Smad signaling pathway (AID 1346859; active = well fitted activation curve with a large enough effect in the signal ratio in the repeat runs, not every such curve was filed as active; the % refers to the signal ratio); details: SBE-bla HEK293T, TGF-beta/Smad beta-lactamase reporter, 5 h; series mostly up to 76.8 µM
How it was run: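 After overnight seeding, SBE-bla HEK 293T cells are dosed with compounds in DMSO and kept 5 hr at 37 C, 5% CO2. LiveBLAzer-type FRET substrate is then applied for 2 hr at room temperature.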

[2] = Caspase-3/7 induction in HepG2 cells by small molecules, qHTS assay (AID 1346978); details: HepG2 caspase-3/7 activation, Caspase-Glo luminescence, 17 h; series mostly up to 92.4 µM; also: nearly all actives have a fitted effect of over 15% in size
How it was run: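 Wild-type HepG2 cells, 2,000/well, settled 5 hr at 37 C and 5% CO2, then compound-treated for 17 hr; caspase-3/7 activity read by luminescent Caspase-Glo 3/7 after 30 min at room temperature.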

[3] = Caspase-3/7 induction in CHO-K1 cells by small molecules, qHTS cell viability counter screen (AID 1346979); details: CellTiter-Fluor fluorescence, 17 h; series mostly up to 92.4 µM; also: nearly all actives have a fitted effect of over 35% in size
How it was run: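 Viability readout by fluorescence (CellTiter-Fluor) on wild-type CHO-K1 cells exposed for 16hr at 37C and 5% CO2 to compounds delivered in DMSO; reagent incubated 1hr before reading.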

[4] = Caspase-3/7 induction in CHO-K1 cells by small molecules, qHTS assay (AID 1346980); details: CHO-K1 caspase-3/7 induction, Caspase-Glo luminescence, 17 h; series mostly up to 92.4 µM; also: nearly all actives have a fitted effect of over 15% in size
How it was run: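 Wild-type CHO-K1 cells exposed to compounds for 17hr at 37 C, 5% CO2. Caspase-3/7 activity then measured by Caspase-Glo 3/7 luminescence after 30min at room temperature.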

[5] = Caspase-3/7 induction in HepG2 cells by small molecules, qHTS cell viability counter screen (AID 1346981); details: CellTiter-Fluor fluorescence, 17 h; series mostly up to 92.4 µM; also: nearly all actives have a fitted effect of over 30% in size
How it was run: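 Wild-type HepG2 cells (2,000/well) were allowed to settle for 5 hr at 37 C, 5% CO2, then dosed with compounds in DMSO by pin transfer. After 16 hr at 37 C, CellTiter-Fluor was added and fluorescence read 1 hr later.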

[6] = target: Nuclear receptor subfamily 1 group I member 2 (Homo sapiens) (UniProt O75469); assay: Human pregnane X receptor (PXR) small molecule agonists, qHTS assay (AID 1346982); details: PXR-Luc HepG2, CYP3A4 luciferase reporter, 24 h; series mostly up to 92.4 µM; also: nearly all actives have a fitted effect of over 35% in size; also: potency is read from the fitted curve at half-maximal effect
Chain of Nuclear receptor subfamily 1 group I member 2 (Homo sapiens) (O75469 whole entry, looked up): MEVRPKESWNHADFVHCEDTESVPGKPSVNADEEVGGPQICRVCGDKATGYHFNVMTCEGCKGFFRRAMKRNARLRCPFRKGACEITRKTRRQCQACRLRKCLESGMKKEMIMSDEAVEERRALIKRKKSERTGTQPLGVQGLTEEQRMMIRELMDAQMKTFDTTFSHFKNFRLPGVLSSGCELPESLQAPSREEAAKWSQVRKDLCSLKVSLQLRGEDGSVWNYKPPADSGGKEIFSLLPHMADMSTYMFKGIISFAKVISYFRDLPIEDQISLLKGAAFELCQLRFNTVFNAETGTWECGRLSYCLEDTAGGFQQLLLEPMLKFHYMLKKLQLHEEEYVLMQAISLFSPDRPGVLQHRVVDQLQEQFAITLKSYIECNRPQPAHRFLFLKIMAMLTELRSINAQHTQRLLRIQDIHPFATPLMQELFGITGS
How it was run: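 PXR-Luc HepG2 cells (CYP3A4 promoter-driven luciferase) were seeded in medium with 5% charcoal-stripped FBS, left 5 hr at 37 C, then exposed to compounds in DMSO for 24 hr. Luminescence was read after ONE-Glo addition.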

[7] = target: Cytochrome P450 2C9 (Homo sapiens) (UniProt P11712); assay: Cytochrome P450 Family 2 Subfamily C Member 9 (CYP2C9) small molecule antagonists: luciferase reporter qHTS assay (AID 1671198); details: P450-Glo CYP2C9 enzyme assay, luciferin luminescence; series mostly up to 115 µM; also: nearly all actives have a fitted effect of over 50% in size
Chain of Cytochrome P450 2C9 (Homo sapiens) (P11712 whole entry, looked up): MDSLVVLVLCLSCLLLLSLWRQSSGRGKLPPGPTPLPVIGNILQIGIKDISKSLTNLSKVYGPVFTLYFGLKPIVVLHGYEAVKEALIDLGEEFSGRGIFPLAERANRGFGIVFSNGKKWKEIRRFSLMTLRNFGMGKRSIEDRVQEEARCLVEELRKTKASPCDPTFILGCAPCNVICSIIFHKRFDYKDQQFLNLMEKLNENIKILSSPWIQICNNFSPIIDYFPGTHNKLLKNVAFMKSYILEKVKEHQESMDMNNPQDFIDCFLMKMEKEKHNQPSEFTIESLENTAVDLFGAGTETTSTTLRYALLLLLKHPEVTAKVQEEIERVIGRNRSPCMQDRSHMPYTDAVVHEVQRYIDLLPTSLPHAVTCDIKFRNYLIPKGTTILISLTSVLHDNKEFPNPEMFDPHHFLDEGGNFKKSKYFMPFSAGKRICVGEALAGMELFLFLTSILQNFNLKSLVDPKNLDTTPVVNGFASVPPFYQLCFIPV
How it was run: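 P450-Glo proluciferin substrate with CYP2C9 enzyme; 10 min RT preincubation, then NADPH regeneration 1 h at 37C; luciferin detection reagent 20 min RT, luminescence in relative luminescence units.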

[8] = target: Cytochrome P450 1A2 (Homo sapiens) (UniProt P05177); assay: Cytochrome P450 Family 1 Subfamily A Member 2 (CYP1A2) small molecule antagonists: luciferase reporter qHTS assay (AID 1671199); details: P450-Glo CYP1A2 enzyme, luciferin luminescence, 1 h; series mostly up to 115 µM; also: nearly all actives have a fitted effect of over 50% in size
Chain of Cytochrome P450 1A2 (Homo sapiens) (P05177 whole entry, looked up): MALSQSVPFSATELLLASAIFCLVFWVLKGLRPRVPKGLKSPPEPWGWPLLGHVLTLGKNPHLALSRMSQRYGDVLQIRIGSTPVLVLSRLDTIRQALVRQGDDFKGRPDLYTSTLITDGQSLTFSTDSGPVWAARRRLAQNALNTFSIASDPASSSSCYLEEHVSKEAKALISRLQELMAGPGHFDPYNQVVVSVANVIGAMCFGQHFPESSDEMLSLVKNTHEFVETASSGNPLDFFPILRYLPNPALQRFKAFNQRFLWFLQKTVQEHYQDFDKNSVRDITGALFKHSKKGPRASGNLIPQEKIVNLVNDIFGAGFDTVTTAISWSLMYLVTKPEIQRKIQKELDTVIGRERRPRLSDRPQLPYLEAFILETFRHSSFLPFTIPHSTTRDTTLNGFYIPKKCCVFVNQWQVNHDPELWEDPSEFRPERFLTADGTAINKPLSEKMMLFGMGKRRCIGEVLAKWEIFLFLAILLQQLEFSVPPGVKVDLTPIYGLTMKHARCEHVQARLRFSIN
How it was run: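 Human CYP1A2 activity measured with a P450-Glo proluciferin substrate; compounds in DMSO preincubated 10 min at room temperature with enzyme-substrate mix, then NADPH regeneration system added for 1 h. Luciferin detection reagent, 20 min, luminescence read.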

[9] = target: Voltage-gated inwardly rectifying potassium channel KCNH2 (Homo sapiens) (UniProt Q12809); assay: Human Ether-a-go-go-Related Gene (hERG) channel small molecule antagonists: fluorescence cell-based qHTS assay (AID 1671200); details: hERG-U2OS cells, FluxOR thallium flux fluorescence; series mostly up to 76.8 µM;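 also: hERG-expressing U2OS cells given a thallium stimulus after FluxOR II dye loading; nearly all actives have a fitted effect of over 50% in size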
Chain of Voltage-gated inwardly rectifying potassium channel KCNH2 (Homo sapiens) (Q12809 whole entry, looked up): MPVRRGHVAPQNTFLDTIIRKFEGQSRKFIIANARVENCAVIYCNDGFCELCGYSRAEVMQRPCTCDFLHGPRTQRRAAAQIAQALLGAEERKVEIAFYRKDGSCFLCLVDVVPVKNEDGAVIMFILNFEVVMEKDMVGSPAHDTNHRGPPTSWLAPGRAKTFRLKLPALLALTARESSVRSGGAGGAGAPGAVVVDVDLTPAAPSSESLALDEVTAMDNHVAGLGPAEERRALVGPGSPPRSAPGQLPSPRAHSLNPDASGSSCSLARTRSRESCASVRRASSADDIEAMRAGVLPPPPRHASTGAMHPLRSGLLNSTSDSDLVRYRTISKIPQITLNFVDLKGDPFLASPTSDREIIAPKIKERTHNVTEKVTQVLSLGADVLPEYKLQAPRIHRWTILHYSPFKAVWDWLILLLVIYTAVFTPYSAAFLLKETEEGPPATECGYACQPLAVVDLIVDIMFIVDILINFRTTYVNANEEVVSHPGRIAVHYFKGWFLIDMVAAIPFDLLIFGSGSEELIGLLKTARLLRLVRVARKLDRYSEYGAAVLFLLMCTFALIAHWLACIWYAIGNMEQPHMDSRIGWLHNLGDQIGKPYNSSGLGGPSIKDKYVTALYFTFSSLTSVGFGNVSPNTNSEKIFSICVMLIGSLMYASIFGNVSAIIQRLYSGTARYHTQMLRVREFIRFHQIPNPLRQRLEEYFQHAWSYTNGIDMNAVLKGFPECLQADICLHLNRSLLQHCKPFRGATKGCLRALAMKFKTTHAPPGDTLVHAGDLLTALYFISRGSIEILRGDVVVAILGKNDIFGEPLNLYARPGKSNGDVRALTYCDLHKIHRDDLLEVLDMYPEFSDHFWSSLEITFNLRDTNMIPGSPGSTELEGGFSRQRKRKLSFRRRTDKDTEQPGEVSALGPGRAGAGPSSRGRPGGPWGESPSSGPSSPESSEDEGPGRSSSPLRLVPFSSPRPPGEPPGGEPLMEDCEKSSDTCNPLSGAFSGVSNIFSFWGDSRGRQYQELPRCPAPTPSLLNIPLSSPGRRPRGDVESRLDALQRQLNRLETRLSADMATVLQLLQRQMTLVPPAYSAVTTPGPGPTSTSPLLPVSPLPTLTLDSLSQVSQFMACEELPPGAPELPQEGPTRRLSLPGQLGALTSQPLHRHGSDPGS
How it was run: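 Thallium served as the potassium surrogate; its influx into dye-loaded U2OS cells carrying the channel was measured by fluorescence over 2 min.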

[10] = target: Cytochrome P450 3A4 (Homo sapiens) (UniProt P08684); assay: Cytochrome P450 Family 3 Subfamily A Member 4 (CYP3A4) small molecule antagonists: luciferase reporter qHTS assay (AID 1671201); details: P450-Glo CYP3A4 enzyme, luciferin luminescence, 1 h; series mostly up to 115 µM; also: nearly all actives have a fitted effect of over 50% in size
Chain of Cytochrome P450 3A4 (Homo sapiens) (P08684 whole entry, looked up): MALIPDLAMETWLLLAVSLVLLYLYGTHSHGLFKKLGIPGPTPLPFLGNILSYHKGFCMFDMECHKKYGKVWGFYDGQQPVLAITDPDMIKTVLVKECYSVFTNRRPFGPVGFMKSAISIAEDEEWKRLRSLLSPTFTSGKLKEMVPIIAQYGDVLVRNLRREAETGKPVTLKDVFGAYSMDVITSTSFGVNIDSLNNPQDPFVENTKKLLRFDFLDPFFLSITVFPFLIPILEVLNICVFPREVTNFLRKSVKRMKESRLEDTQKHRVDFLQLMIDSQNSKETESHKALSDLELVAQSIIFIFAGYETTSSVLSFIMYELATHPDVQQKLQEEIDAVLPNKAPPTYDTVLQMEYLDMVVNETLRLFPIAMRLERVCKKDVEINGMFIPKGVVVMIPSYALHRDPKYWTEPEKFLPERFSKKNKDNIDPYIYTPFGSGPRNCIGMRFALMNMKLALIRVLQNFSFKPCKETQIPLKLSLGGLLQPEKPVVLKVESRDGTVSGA
How it was run: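 Relative luminescence units after 20 min with luciferin detection reagent served as read-out. Beforehand, CYP3A4 turned over a proluciferin substrate for 1 h at room temperature with NADPH regeneration, following 10 min compound preincubation.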

[11] = Human pregnane X receptor (PXR) small molecule agonists, qHTS cell viability counter screen (AID 1346977); details: PXR-Luc HepG2 viability, CellTiter-Fluor, 24 h; series mostly up to 92.4 µM; also: nearly all actives have a fitted effect of over 50% in size
How it was run: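 Viability counter screen: CellTiter-Fluor signal in PXR-Luc HepG2 cells, 24hr compound exposure, 37C, 5% CO2.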

[12] = target: Cytochrome P450 2D6 (Homo sapiens) (UniProt P10635); assay: Cytochrome P450 Family 2 Subfamily D Member 6 (CYP2D6) small molecule antagonists: luciferase reporter qHTS assay (AID 1671196); details: P450-Glo CYP2D6 enzyme assay, luciferin luminescence, 1 h; series mostly up to 115 µM; also: nearly all actives have a fitted effect of over 50% in size; also: potency is read from the fitted curve at half-maximal effect
Chain of Cytochrome P450 2D6 (Homo sapiens) (P10635 whole entry, looked up): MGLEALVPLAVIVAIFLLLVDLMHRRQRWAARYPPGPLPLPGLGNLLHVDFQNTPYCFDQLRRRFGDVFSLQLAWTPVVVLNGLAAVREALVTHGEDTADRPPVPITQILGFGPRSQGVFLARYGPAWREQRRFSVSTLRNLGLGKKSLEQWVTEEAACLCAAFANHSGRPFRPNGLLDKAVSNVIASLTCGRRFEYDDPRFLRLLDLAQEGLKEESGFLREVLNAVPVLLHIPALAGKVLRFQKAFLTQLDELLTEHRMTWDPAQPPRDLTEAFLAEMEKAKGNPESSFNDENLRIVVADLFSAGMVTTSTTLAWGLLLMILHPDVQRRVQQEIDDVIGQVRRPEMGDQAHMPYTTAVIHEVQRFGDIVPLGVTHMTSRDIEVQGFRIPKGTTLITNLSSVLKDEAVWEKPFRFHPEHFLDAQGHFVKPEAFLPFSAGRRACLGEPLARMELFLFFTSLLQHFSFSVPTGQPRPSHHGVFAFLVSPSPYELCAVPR
How it was run: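 CYP2D6 enzyme–substrate mix was held with compound for 10 min at room temperature, then NADPH regeneration solution was added and the reaction ran 1 h at room temperature. Luciferin product was detected by luminescence after 20 min with detection reagent.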

[13] = target: Cytochrome P450 2C19 (Homo sapiens) (UniProt P33261); assay: Cytochrome P450 Family 2 Subfamily C Member 19 (CYP2C19) small molecule antagonists: luciferase reporter qHTS assay (AID 1671197); details: P450-Glo CYP2C19 enzyme, luciferin luminescence, 1 h; series mostly up to 115 µM; also: nearly all actives have a fitted effect of over 65% in size; also: potency is read from the fitted curve at half-maximal effect
Chain of Cytochrome P450 2C19 (Homo sapiens) (P33261 whole entry, looked up): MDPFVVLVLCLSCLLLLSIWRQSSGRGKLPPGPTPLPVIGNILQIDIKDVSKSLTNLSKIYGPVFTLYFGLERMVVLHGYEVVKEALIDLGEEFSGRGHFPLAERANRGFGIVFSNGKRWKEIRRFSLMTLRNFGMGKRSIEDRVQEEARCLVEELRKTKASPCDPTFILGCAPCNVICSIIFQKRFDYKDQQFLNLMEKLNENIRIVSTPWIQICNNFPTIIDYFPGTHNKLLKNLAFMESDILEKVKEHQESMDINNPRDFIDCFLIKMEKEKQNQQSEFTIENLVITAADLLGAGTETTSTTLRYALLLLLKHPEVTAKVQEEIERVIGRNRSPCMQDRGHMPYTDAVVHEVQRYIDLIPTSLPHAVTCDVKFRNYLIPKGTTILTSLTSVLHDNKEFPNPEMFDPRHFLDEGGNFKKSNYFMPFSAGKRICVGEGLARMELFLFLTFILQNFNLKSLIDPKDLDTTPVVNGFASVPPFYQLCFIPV
How it was run: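 P450-Glo CYP2C19 screening system; proluciferin substrate; DMSO compound stocks; 10 min RT preincubation; NADPH regeneration, 1 h at 37C; luciferin detection reagent, 20 min RT; luminescence as RLU.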

[14] = target: Thyrotropin-releasing hormone receptor (Homo sapiens) (UniProt P34981); assay: qHTS assay to identify small molecule antagonists of the thyrotropin-releasing hormone receptor (TRHR) signaling pathway (AID 1346877; active = well fitted inhibition curve with a large enough effect in the repeat runs, not every such curve was filed as active); details: TRHR-HEK293, TRH-induced calcium fluorescence, antagonist mode; series mostly up to 51.3 µM
Chain of Thyrotropin-releasing hormone receptor (Homo sapiens) (P34981 whole entry, looked up): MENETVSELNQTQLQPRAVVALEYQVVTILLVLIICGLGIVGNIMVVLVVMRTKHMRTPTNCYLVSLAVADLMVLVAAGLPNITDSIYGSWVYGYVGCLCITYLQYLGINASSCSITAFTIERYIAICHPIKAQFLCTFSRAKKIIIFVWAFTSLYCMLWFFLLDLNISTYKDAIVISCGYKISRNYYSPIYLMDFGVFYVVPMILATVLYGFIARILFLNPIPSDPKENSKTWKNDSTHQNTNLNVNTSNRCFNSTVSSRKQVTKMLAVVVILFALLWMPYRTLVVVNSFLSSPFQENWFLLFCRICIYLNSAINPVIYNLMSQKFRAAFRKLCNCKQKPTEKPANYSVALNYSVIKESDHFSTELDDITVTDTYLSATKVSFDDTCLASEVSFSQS
How it was run: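 TRHR-expressing HEK293 cells were seeded, cultured 18 h at 37 °C, then loaded with calcium dye for 2 h. Compounds were pre-incubated 5 min at room temperature before 1 nM TRH (final) was added, and kinetic fluorescence was recorded for 3 min.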

[15] = target: Thyrotropin-releasing hormone receptor (Homo sapiens) (UniProt P34981); assay: qHTS assay to identify small molecule agonists of the thyrotropin-releasing hormone receptor (TRHR) signaling pathway (AID 1346891; calls by dose curve); details: TRHR-HEK293 calcium fluorescence, agonist mode; series mostly up to 57.6 µM
How it was run: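 Compounds were tested as agonists at 15 concentrations, in triplicate, on TRHR-Hek293 cells; calcium-sensitive dye fluorescence was recorded for 3 min following addition.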

[16] = target: Nuclear receptor subfamily 1 group I member 2 (Rattus norvegicus) (UniProt Q9R1A7); assay: Rat pregnane X receptor (rPXR) activation by small molecules, qHTS assay (AID 1346983); details: rPXR luciferase reporter cells, One-Glo luminescence, 24 h; hits give high values; also: nearly all actives have a fitted effect of over 20% in size
Chain of Nuclear receptor subfamily 1 group I member 2 (Rattus norvegicus) (Q9R1A7 whole entry, looked up): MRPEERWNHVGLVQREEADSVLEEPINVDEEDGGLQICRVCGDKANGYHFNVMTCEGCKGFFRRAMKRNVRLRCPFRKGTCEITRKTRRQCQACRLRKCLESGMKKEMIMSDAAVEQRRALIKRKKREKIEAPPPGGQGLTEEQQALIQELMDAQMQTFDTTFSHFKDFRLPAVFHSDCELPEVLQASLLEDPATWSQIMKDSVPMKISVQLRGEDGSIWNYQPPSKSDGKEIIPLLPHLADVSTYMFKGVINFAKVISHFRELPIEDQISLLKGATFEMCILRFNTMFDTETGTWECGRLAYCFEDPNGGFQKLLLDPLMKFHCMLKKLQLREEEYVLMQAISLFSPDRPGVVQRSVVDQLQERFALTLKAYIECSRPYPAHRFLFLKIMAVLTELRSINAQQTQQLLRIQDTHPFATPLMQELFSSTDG
How it was run: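 Cell-based rPXR activation assay: rPXR cells, 2,000 per well, rested 5hr at 37 C, then exposed to compounds in DMSO for 24 hr at 37 C. Luciferase activity read by One-Glo luminescence after 30 min at room temperature.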

[17] = target: Nuclear receptor subfamily 1 group I member 2 (Homo sapiens) (UniProt O75469); assay: CYP3A4 induction through human pregnane X receptor (PXR) by small molecules, qHTS assay (AID 1346984); details: DPX-2 HepG2 PXR, CYP3A4-luciferin luminescence, 24 h; series mostly up to 46.1 µM; also: nearly all actives have a fitted effect of over 40% in size
How it was run: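 DPX-2 cells (HepG2 co-transfected with PXR and CYP3A4 promoter-luciferase) treated with compounds 24 h at 37C; luciferin-IPA CYP3A4 substrate 3uM final added for 3 h, then One-Glo; luminescence read. qHTS format.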

[18] = target: Nuclear receptor subfamily 1 group I member 2 (Homo sapiens) (UniProt O75469); assay: Human pregnane X receptor (PXR) activation by small molecules, qHTS assay (AID 1346985); details: DPX-2 HepG2 CYP3A4-luciferase, 24 h; series mostly up to 38.3 µM; also: nearly all actives have a fitted effect of over 40% in size
How it was run: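 DPX-2 cells (HepG2 co-transfected with a PXR response element and a CYP3A4-promoter luciferase construct) were seeded at 2,000 per well, rested 5 hr at 37C, then exposed to DMSO-dissolved compounds for 24 hr. Activation was read as luciferase luminescence.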
% is scaled to controls: 0 for no effect and ±100 for the full control effect.

CC1=C(C(=O)O)N2C(=O)[C@@H](NC(=O)[C@H](N)C3=CCC=CC3)[C@H]2SC1
inactive: outcome [1] | outcome [2] | Potency [3] | outcome [4] | outcome [5] | Potency [6] | Potency [7] | Potency [8] | Potency [9] | Potency [10]

CC(C)C1OCCN1CCOC(=O)NCCCCCCNC(=O)OCCN1CCOC1C(C)C (stereo unspecified)
inactive: outcome [1] | outcome [11] | outcome [2] | Potency [3] | outcome [4] | outcome [5] | Potency [7] | Potency [8] | Potency [9]
active: Potency [6] 34.4 µM | Potency [12] 63.3 µM | Potency [13] 35.6 µM

CC(C)C[C@@H]1[C@H](c2ccccc2)OC(=O)N1CCCN1CCCCCC1
inactive: outcome [1] | outcome [14] | outcome [15] | outcome [2] | Potency [3] | outcome [4] | outcome [5] | Potency [8] | Potency [9]
active: Potency [12] 0.436 µM | Potency [13] 2.75 µM

C=CC(=O)OCC1CCCO1 (stereo unspecified)
inactive: outcome [1] | outcome [14] | outcome [15] | outcome [11] | outcome [2] | Potency [3] | outcome [4] | outcome [5] | Potency [6] | Potency [12] | Potency [13] | Potency [7] | Potency [9] | Potency [10]

CC(=O)C1C(=O)C=C(C)OC1=O (stereo unspecified)
inactive: outcome [1] | outcome [14] | outcome [15] | outcome [11] | outcome [2] | Potency [3] | outcome [4] | outcome [5] | Potency [6] | Potency [13] | Potency [8] | Potency [9]

C=CC/C=C/C
inactive: outcome [1] | outcome [14] | outcome [11] | outcome [2] | Potency [3] | outcome [4] | outcome [5] | Potency [6] | Potency [13] | Potency [7] | Potency [9] | Potency [10]

CCN1CCCC1CN (stereo unspecified)
inactive: outcome [1] | outcome [11] | outcome [2] | Potency [3] | outcome [4] | outcome [5] | Potency [6] | Potency [12] | Potency [7] | Potency [9] | Potency [10]

CC1CCc2c(N3CCC(O)CC3)c(F)cc3c(=O)c(C(=O)O)cn1c23 (stereo unspecified)
inactive: outcome [14] | outcome [15] | outcome [11] | outcome [2] | Potency [3] | outcome [4] | outcome [5] | Potency [6] | max activation [16] -2.67% | Potency [17] | Potency [18] | Potency [12] | Potency [8] | Potency [9]

C=CCCCC
inactive: outcome [1] | outcome [11] | outcome [2] | Potency [3] | outcome [4] | outcome [5] | Potency [6] | Potency [12] | Potency [13] | Potency [7] | Potency [8] | Potency [9]

OCC(O)CN1CCN(c2ccccc2)CC1 (stereo unspecified)
inactive: outcome [1] | outcome [14] | outcome [11] | outcome [2] | Potency [3] | outcome [4] | outcome [5] | Potency [6] | Potency [7] | Potency [8] | Potency [9] | Potency [10]

O=NN(CCCl)C(=O)NC1CCCCC1
inactive: outcome [1] | outcome [14] | outcome [11] | outcome [2] | Potency [3] | outcome [4] | outcome [5] | Potency [6] | max activation [16] -2.8% | Potency [17] | Potency [18] | Potency [12] | Potency [13] | Potency [7] | Potency [8] | Potency [9] | Potency [10]

OCCN1CCOCC1
inactive: outcome [1] | outcome [15] | outcome [11] | outcome [2] | Potency [3] | outcome [4] | outcome [5] | Potency [6] | Potency [12] | Potency [13] | Potency [7] | Potency [8] | Potency [9] | Potency [10]

CC(N)CCCC(C)(C)O (stereo unspecified)
inactive: outcome [1] | outcome [11] | outcome [2] | Potency [3] | outcome [4] | outcome [5] | max activation [16] -1.43% | Potency [13] | Potency [7] | Potency [8] | Potency [9]

CCCCC1CCC(O)CC1 (stereo unspecified)
inactive: outcome [1] | outcome [14] | outcome [15] | outcome [11] | outcome [2] | Potency [3] | outcome [4] | outcome [5] | Potency [6] | Potency [12] | Potency [13] | Potency [7] | Potency [9] | Potency [10]
